Experimental data: paper PMC4336329 (PLoS ONE, 2015)
The campaign covered roughly 310,000 compounds. About 14,000 (4.5%) showed an effect of 50% or more. Effects have a minus sign here. The entries come from a sample that favours strong results as a whole.

Molecular target: human ether-à-go-go-related gene (hERG) potassium channel (human, UniProt Q12809)
Assay: primary screen, population patch clamp on CHO cells stably expressing hERG; higher = less effect of the substance
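Note: peak tail current of the secondary pulse compared with the same well before compound.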

Chain of human ether-à-go-go-related gene (hERG) potassium channel (Q12809 whole entry, looked up): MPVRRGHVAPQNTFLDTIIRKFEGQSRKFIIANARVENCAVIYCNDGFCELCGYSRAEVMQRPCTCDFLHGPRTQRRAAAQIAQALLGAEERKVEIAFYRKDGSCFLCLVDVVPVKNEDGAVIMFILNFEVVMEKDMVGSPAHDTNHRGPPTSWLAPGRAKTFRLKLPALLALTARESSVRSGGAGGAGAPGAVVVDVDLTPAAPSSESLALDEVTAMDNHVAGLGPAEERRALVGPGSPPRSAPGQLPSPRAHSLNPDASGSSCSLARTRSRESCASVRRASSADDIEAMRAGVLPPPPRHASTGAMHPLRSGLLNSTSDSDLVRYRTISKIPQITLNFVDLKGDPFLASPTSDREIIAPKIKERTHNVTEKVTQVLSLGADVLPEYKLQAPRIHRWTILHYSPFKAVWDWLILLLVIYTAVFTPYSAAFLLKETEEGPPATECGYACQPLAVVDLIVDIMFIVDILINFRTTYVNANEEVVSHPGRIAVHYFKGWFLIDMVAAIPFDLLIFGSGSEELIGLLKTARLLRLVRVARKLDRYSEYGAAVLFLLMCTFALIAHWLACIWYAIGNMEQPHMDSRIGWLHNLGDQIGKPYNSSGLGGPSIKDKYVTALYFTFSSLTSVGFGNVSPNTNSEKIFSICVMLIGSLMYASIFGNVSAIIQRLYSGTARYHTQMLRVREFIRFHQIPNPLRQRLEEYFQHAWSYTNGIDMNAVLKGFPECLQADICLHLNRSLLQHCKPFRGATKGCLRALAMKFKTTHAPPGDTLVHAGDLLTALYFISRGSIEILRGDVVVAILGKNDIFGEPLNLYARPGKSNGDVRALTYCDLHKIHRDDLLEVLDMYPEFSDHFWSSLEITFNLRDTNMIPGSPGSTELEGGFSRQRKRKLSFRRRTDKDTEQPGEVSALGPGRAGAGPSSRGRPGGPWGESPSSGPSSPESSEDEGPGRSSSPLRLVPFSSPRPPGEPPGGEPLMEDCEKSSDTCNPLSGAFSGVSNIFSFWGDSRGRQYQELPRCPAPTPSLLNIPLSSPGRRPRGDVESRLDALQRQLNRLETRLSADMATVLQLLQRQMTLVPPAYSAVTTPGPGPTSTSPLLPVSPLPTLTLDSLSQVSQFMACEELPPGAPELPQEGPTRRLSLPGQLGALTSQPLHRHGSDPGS

Structure (SMILES)	hERG current change (%, negative = inhibition) at 10uM [%]
COCCn1c(C)cc(C(=O)COc2ccc(N(C)S(=O)(=O)c3ccc(C)cc3)cc2)c1C	-19.9
Cc1ccc(-c2cc(C(=O)NCCCN3CCOCC3)no2)cc1	-30.8
CCCNS(=O)(=O)c1ccc(OCC(=O)N2CCC(C(=O)OCC)CC2)cc1	-12.6
CC(NS(=O)(=O)OCC(Cl)(Cl)Cl)c1ccccc1 (stereo not drawn)	9.74
COc1cccc(CC(=O)N2CCC(n3nccc3NC(=O)C3CC3)CC2)c1	32
CCCCNC(=O)CN(CCc1ccccc1)S(C)(=O)=O	-12.6
COc1ccc(-c2nc3ccccc3c(=O)n2CCCN2CCOCC2)cc1	6.17
Cc1cccc(N=Nc2ccc(O)c3ncccc23)c1	-8.51
Cc1ccc(S(=O)(=O)N2CCN(C(=O)c3cccc(-n4cccc4)c3)CC2)cc1	-51.3
Cc1cc(C)c(C)c(S(=O)(=O)N2CCN(CC(=O)Nc3ccc([N+](=O)[O-])cc3)CC2)c1C	15.4
CC1(OC(=O)CCc2ccccc2)C(=O)C=C2C=C(c3ccc(C#N)cc3)N(Cc3ccccc3)C=C2C1=O (stereo not drawn)	-51.9
O=C(Nc1ccc(Cl)cc1)c1ccc2c(=O)n3c(nc2c1)CCCCC3	-32.5
Cc1cccc(NC(=S)NC2CCCC2)c1	0.919
COc1ccccc1NC(=S)N(CCCN1CCOCC1)Cc1cccs1	-35.6
O=C(c1ccc([N+](=O)[O-])cc1)N1CCN(C(=O)c2cccs2)CC1	-70.3
O=C(COC(=O)CCCN1C(=O)c2cccc3cccc(c23)C1=O)Nc1ccc(Cl)cc1	3.07
Cc1ccc2oc(=O)c3cnn(CC(=O)N(CCN(C)C)Cc4ccco4)c3c2c1	-25.7
CCCC(=O)N(CCN1CCOCC1)c1nc2c(OCC)cccc2s1.Cl	9.08
Cc1cccc(C(=O)N(C)c2nnc(-c3ccncc3)s2)c1	1.3
C=C(C)C(=O)Nc1cccc(C2=NOC3(C2)C[C@@H](C(N)=O)N(C(=O)c2cc([N+](=O)[O-])cc([N+](=O)[O-])c2C)C3)c1 (stereo partly drawn)	1.96
COc1ccc([C@@H]2C[C@H]3CN(c4ccccc4)C(=O)[C@]34CCCN24)c(OC)c1OC	-78.3
CCOc1ccc2[nH]c3c(NCCO)ncnc3c2c1	23.1
COc1ccc(CCN(Cc2cc3ccc(C)cc3[nH]c2=O)C(C)=O)cc1OC	-65.1
CCC[N+](CC#Cc1ccccc1)(CCC)CC(=O)OC	9.58

Structure (SMILES)	hERG current change (%, negative = inhibition) at 10uM [%]
CCSc1nnc(CNc2ccc(F)cc2)n1CC1CCCO1 (stereo not drawn)	-15.1
CC1CCCCN1C(=S)Nc1ccc(OC(F)F)cc1 (stereo not drawn)	-40.1
COCCNC(=O)C1CC2Cn3c(nc4ccccc43)C2N1C (stereo not drawn)	11.2
Cc1ccc2c(c1)C1CN(C)CCC1N2S(=O)(=O)c1ccc(C#N)cc1 (stereo not drawn)	-72.8
O=C(CNC(=O)/C(=C\c1ccc(F)cc1)NC(=O)c1ccccc1)OCc1ccccc1	-80.7
CCC(C)(C)n1nnnc1C(c1ccc2ncccc2c1)N1CCCCCC1 (stereo not drawn)	6.75
CC1CCCN(CCC(=O)c2ccc(Br)cc2)C1.Cl (stereo not drawn)	-64.4
CSc1ccc(CN2CCN(S(=O)(=O)Cc3ccccc3)CC2)cc1	1.28
COc1ccc(C(=O)C2CCN(C(=O)c3ccco3)CC2)cc1	-13.4
Cc1cccn2c(Nc3ccccc3)c(-c3ccccn3)nc12	1.81
CC(C)c1nc2c(s1)CCc1onc(-c3cccc([N+](=O)[O-])c3)c1-2	16.4
COc1ccc2cc(C(C)=O)c(=O)oc2c1	-11.4
CS(=O)(=O)c1ccc(Cl)c(NC(=O)COC(=O)c2cccc(S(=O)(=O)N3CCCC3)c2)c1	-51.5
O=C(/C=C/c1cccs1)Nc1nccs1	15.8
CC1CCCN(CCCNC(=O)C2CC(=O)N(c3ccc(F)c(Cl)c3)C2)C1 (stereo not drawn)	-37.9
Cc1ccc(NC(=O)CS(=O)(=O)c2cn(CC(=O)N3CCOCC3)c3ccccc23)cc1	-0.0981
Cc1cc(C)cc(NC(=O)CCn2ccnc2)c1	3.41
COn1c(-c2ccc(Cl)cc2Cl)nc2ncccc21	-1.12
CCCCN(CCCC)CC(O)Cn1c2ccccc2c(=O)c2ccccc21 (stereo not drawn)	-68
COc1ccc(N=Cc2c(O)n(Cc3ccccc3)c(=S)[nH]c2=O)c(OC)c1	-1.29
Cc1ccc(CN2CC(C(=O)Nc3ccc(S(=O)(=O)Nc4cc(C)nc(C)n4)cc3)CC2=O)cc1 (stereo not drawn)	15.6
CC(C)(C)C(=O)C[n+]1cccc(C(N)=O)c1.[Br-]	21
O=C(CN1C(=O)COc2ccc(S(=O)(=O)N3CCCC3)cc21)N1CCCC1	9.85
COc1ccccc1CNC(=O)C1CCN(C(=O)NC2CCCCC2)CC1	10.6

Structure (SMILES)	hERG current change (%, negative = inhibition) at 10uM [%]
COc1cccc(C2C(C(=O)c3cc4ccccc4o3)=C(O)C(=O)N2CCN(C)C)c1OC (stereo not drawn)	0.215
O=C(Nc1ccc2nc3n(c(=O)c2c1)CCCC3)c1cccc(F)c1	-43.9
COc1ccccc1C(c1nnnn1C(C)(C)C)N1CCCCCC1 (stereo not drawn)	-20.9
CC(=O)c1ccc(NC(=O)C2CC2c2ccccc2)cc1 (stereo not drawn)	3.25
OC(CN1CCOCC1)c1ccc(F)cc1 (stereo not drawn)	12.6
Cc1cccc(NC(=O)c2ccc(Cl)c(S(=O)(=O)N3CCCCC3)c2)n1	-71.3
COc1cc(C(=O)OCc2cc(=O)c(O)co2)ccc1OC(F)F	-12.9
NC(=O)C1CCN(C(=O)CCCCCn2c(=O)[nH]c3ccsc3c2=O)CC1	0.397
CCCCn1c(-c2csc3ccccc23)n[nH]c1=S	12.8
Nc1nccc(-c2ccc(-n3cnc4ccccc43)cc2)n1	-25.3
CC(C)(C)c1ccc(NC(=O)CNC2CCCc3ccccc32)cc1.Cl (stereo not drawn)	2.24
O=C(NC1CCCN(Cc2ccc(Cl)cc2)C1)c1c(F)ccc(F)c1F (stereo not drawn)	-75.3
Cc1ccc(S(=O)(=O)N2CCOCC2)cc1C(=O)N(Cc1nnc(-c2ccccc2Cl)o1)C1CC1	-33.9
Cc1ccc(C)c(S(=O)(=O)N2CCN(CC(=O)Nc3cc(C)on3)CC2)c1	-12.6
COc1ccc(-c2nc3nc(C)cc(=O)n3[nH]2)cc1	17.9
CCN(CC)c1ccc(NC(=O)Cn2cc3c(n2)CCC(C)C3)c(C)c1 (stereo not drawn)	-3.35
CCCCC1=CC2=CC(=O)C(C)(OC(=O)CC)C(=O)C2=CN1CCc1ccccn1 (stereo not drawn)	-4.43
Cc1ccc(C(=O)N2CCN(c3ncnc4c3cnn4-c3ccccc3)CC2)cc1	-0.928
CCc1ccc(OCC(O)CN2CCN(c3ccccn3)CC2)cc1.Cl (stereo not drawn)	-67.4
Fc1ccccc1CSc1nnc(-c2ccccc2)o1	-9.31
COC(=O)C1=C(C(=O)c2ccc(C)cc2)C(c2ccc(OC)c(OC)c2)n2nnnc2N1 (stereo not drawn)	3.59
O=C(CN1CCN(c2ccccn2)CC1)Nc1ccc(Br)cc1	-57.7
Cc1cccc2c(=O)c(C(=O)NCCc3ccccc3)c[nH]c12	21.9
Cc1ncoc1C(=O)Nc1cccc(Cl)c1	-7.91

Structure (SMILES)	hERG current change (%, negative = inhibition) at 10uM [%]
CCCN(CC(=O)Nc1ccccc1C)C(=O)c1ccc(C(=O)c2ccccc2)cc1	-25.9
CC1(C)CC(NC(=O)c2ccc(-c3ccc([N+](=O)[O-])cc3)o2)CC(C)(C)N1	-49
Cc1cc(NC(=O)CN2CCN(C/C=C/c3ccccc3)CC2)c([N+](=O)[O-])cc1C	-12
COc1ccc(N2CCN(C(=O)c3cc(=O)c4cc(C)ccc4o3)CC2)cc1	-38.1
Cc1ccc(Nc2nc(-c3ccc(F)cc3)cs2)nc1	17.1
Cc1cccc2sc(N3CCN(C(=O)C4COc5ccccc5O4)CC3)nc12 (stereo not drawn)	-31.3
Cc1nn(C(C)C)c(C)c1CN1CCCC(CCC(=O)NCc2ccccc2F)C1 (stereo not drawn)	0.286
O=C(CCc1ccccc1)NCc1ccccc1	-8.04
CCCN(CCC(=O)Nc1cc(OC)cc(OC)c1)CC1CC1.Cl	-12.1
COc1cccc(OCc2ccc(Cl)cc2)c1C#N	19.6
N#Cc1ccc(-c2csc(NNC(=O)c3ccccc3)n2)cc1	0.0899
Nc1sc(-c2ccccc2)c(Cc2ccccc2)c1C(=O)O	-2.59
O=c1c2ccccc2nc2c3ccccc3c(NCc3ccco3)nn12	-17.8
Cc1ccc2cc3cc(C(=O)NC4CC4)oc3nc2c1	8.43
CN1C(C(=O)NCc2cccc(Br)c2)CC2Cn3c(nc4cc5ccccc5cc43)C21 (stereo not drawn)	-62
O=C(CSCc1ccccc1)Nc1ccc(S(=O)(=O)N2CCOCC2)cc1	-17.7
Br.CCCN(CCC)[C@@H]1CCc2cccc(O)c2C1	-34.4
CN1/C(=C\C=C(/C#N)C(=O)Nc2ccc(Cl)cc2)C(C)(C)c2ccccc21	13
CCOC(=O)C1(CCOc2ccccc2)CCN(Cc2ccccc2OC)CC1	-71.4
Br.N=c1n(CCN2CCCCC2)c2ccccc2n1CC(=O)c1ccc(Cl)c(Cl)c1	-72.6
CCCc1cc(=O)[nH]c(SCC(=O)Nc2cc(C)on2)n1	-70.9
